Assay outcomes from PubChem BioAssay.
Shown are actives, neighbours in structure and some others; about 19% of the full set was active somewhere.
TDP1 cell CPT – growth inhibition of DT40 Tdp1-/-;hTDP1 cells with camptothecin (screen for TDP1 inhibitors); chicken DT40 Tdp1-/-;hTDP1 cells + 20 nM CPT, ATP luminescence, 48 h; Potency, µM (top dose mostly 46.2 µM), without a hit: at the top dose activity change, negative = growth inhibition, usual class: inhibitors; 420,000 compounds, 12% hits; AID 686979; also: potency is read from the fitted curve at half-maximal effect; nearly all actives have a fitted effect of over 55% in size
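Chicken DT40 Tdp1-/- cells complemented with human TDP1, 400 cells/well, exposed to compounds plus 20 nM camptothecin for at least 48 h at 37 C; viability read as ATP content by CellTiter-Glo luminescence.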
DT40 TDP1 no CPT – qHTS for Inhibitors of human tyrosyl-DNA phosphodiesterase 1 (TDP1): qHTS in cells in absence of CPT; DT40 Tdp1-/- hTDP1 cells, no CPT, ATP luminescence, 48 h; Potency, µM (top dose mostly 46.2 µM), inactives show at the highest dose activity change, negative = growth inhibition, actives largely listed as inhibitors; 420,000 compounds, 15% hits; AID 686978, 2013; also: potency is read from the fitted curve at half-maximal effect; nearly all actives have a fitted effect of over 55% in size
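Seeded 400 DT40-hTDP1 cells/well (vehicle DMSO, no 20 nM CPT); pinned compounds; ≥48 hr at 37 °C; CellTiter-Glo luminescence as viability measure.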
HT1080-NT tox – kills 2HG-producing HT-1080-NT fibrosarcoma cells. Potency, µM (series often up to 46.1 µM), for the others: at the highest dose activity, negative = less viability, most hits filed as cytotoxic. HT-1080-NT fibrosarcoma viability, CellTiter-Glo ATP luminescence, 48 h. 360,000 compounds, 1.6% hits;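 also: NT is the 2HG producing partner of a matched IDH1 knockdown line; potency is read from the fitted curve at half-maximal effect; 0% = DMSO-treated cells and -100% = media-only wells without cells; nearly all actives have a fitted effect of over 55% in size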
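Fibrosarcoma NT cells, 750 per well in 5% FBS RPMI, were exposed to compound for 48 hours. Viability: CellTiter-Glo luminescence.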
HT1080 IDH1KD tx – HT-1080 IDH1 knockdown cell toxicity (counter line). AID 686971. 360,000 compounds, 2% hits. Potency, µM (highest dose often 46.1 µM), for the others: at the top dose activity, negative = toxicity, most hits filed as cytotoxic. HT-1080 IDH1 knockdown viability, ATP luminescence, 48 h;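 also: potency is read from the fitted curve at half-maximal effect; 0% = DMSO wells and -100% = cell-free medium wells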
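Luminescent ATP read-out (CellTiter-Glo, 10 min at room temperature) after 48 h compound exposure at 37 °C gave viability of IDH1-knockdown HT-1080 cells. Activity was normalised to DMSO and cell-free wells, then fitted as concentration-response curves.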
IL1B secr inh – inflammasome signaling inhibition, IL-1 beta readout | AID 743279 | 360,000 compounds, 4.7% hits | THP-1 LPS/ATP IL-1B secretion, AlphaLISA, 16 h; hits give low values | activity change, % at 57.5 µM; in the data active = activity change below about -50%; inconclusive = mostly about -30% to -49%
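Secreted IL-1B measured by AlphaLISA bead assay after 16 h compound exposure of THP-1 cells; compounds (final up to 57.5 uM) added 1 h before LPS (250 ng/mL) and ATP (1.25 mM) stimulation; lower signal means less secretion.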
* = called active by the depositor; u = inconclusive; x = not tested or not shown. Unless noted, calls follow the shape of the dose curve; as a rule, active = well fitted curve in the direction sought with a large enough effect; inconclusive = small, poorly fitted or top-dose-only effect, or another doubt; inactive = no such curve, though single readings can be large; an effect the other way counts as inactive or inconclusive. Unless noted, % is scaled to controls: 0 for no effect and ±100 for the full control effect.

SMILES | TDP1 cell CPT | DT40 TDP1 no CPT | HT1080-NT tox | HT1080 IDH1KD tx | IL1B secr inh
Cc1[nH]c2ccc(C(=O)NC3CCC(C)CC3)cc2c1C (stereo unspecified) | u | 12µM* | 0% | -2% | -14
CCCN1CNc2c(c(=O)[nH]c(=S)n2CCc2ccc(Cl)c(Cl)c2)C1 | u | u | 2% | 14% | x
CCOc1cc(C)c(C(C)C)cc1S(=O)(=O)NCc1ccccn1 | u | -29% | 8% | 0% | -4
COc1ccc(-c2coc3ccc(OC4OC(COC(C)=O)C(OC(C)=O)C(OC(C)=O)C4OC(C)=O)c(OC(C)=O)c3c2=O)cc1 (stereo unspecified) | u | 8.4µM* | x | x | x
O=C(N/N=C/c1cccnc1)/C(=C\c1cccs1)NC(=O)c1ccccc1 | -3% | -20% | 6% | -1% | 0
O=S1(=O)CCOCCCN1Cc1cccc(Cl)c1 | -72% | u | x | x | x
CCOC(=O)c1c2c(n(Cc3ccccc3)c1C)C(=O)C(=O)c1ccccc1-2 | 0.58µM* | 1.2µM* | 23µM* | u | -100*
COc1ccccc1Cn1c(=S)[nH]c2ccc(F)cc2c1=O | -13% | -17% | 0% | 4% | -73*
C/C(=N/OCO/N=C(\C)c1ccc(F)cc1F)c1ccc(F)cc1F | -2% | 1% | 9% | 0% | -7
Cc1ccccc1Oc1nc2c(C)cccn2c(=O)c1/C=C(\C#N)C(=O)Nc1c(C)n(C)n(-c2ccccc2)c1=O | 21µM* | 21µM* | -29% | -19% | u
O=C1c2cccc(OCC(=O)N3CCCc4ccccc43)c2CCN1Cc1cccnc1 | 23µM* | 9.2µM* | -7% | -11% | -7
Cc1ccc2c(CC(=O)Nc3cc(C(F)(F)F)ccc3Cl)coc2c1C | -7% | -28% | x | x | x
Nc1nc(-c2ccccc2)ns1 | -2% | -11% | 2% | -1% | 28
COc1ccc(N2C(=O)[C@@H]3[C@H](C2=O)[C@H]2c4ccccc4C=CN2[C@@H]3C(C)=O)cc1 | u | 16µM* | 10% | 21% | 0
NC(=O)CSc1ccc(S(=O)(=O)N2CCOCC2)cn1 | 7% | 10% | 7% | 10% | 4
Cc1ccccc1Nc1c(-c2cccnc2)nc2ccc(Br)cn12 | 15µM* | u | -1% | 0% | u
COc1ccc(CCNC(=O)Nc2ccc3c(c2)c(=O)n(C)n3Cc2ccc(F)cc2)cc1OC | u | u | 25% | 12% | 0
CCN(CC(=O)NCc1ccc(Cl)cc1)C(=O)c1ccc2cc(OC)ccc2c1 | u | 13µM* | 1% | -20% | -9
COc1cccc(-c2cc(C(=O)Nc3cc(Cl)ccc3O)on2)c1 | -22% | -26% | x | x | x
N#CC(C#N)=C(Nc1ccc(F)cc1)SCc1cccc(Br)c1 | 2.9µM* | 2.3µM* | 9.2µM* | 18µM* | -96*
O=c1c2ccccc2nc(-c2ccccc2)n1Cc1ccccc1 | -20% | 26µM* | -1% | -3% | -15
COc1ccc(-c2cc(C(=O)NCc3ccco3)c3ccccc3n2)cc1OC | u | 18µM* | -8% | -6% | 4
O=C1N=C(N2CCN(c3ccccc3)CC2)S/C1=C/c1cccs1 | -20% | u | -18% | -15% | -58*
COc1cccc(CN2CC(C(=O)NCCc3cn4cccnc4n3)CCC2=O)c1 (stereo unspecified) | -3% | -17% | 1% | 5% | 2
COCCNC(=O)C1CCCN(Cc2ccc(-c3ccccc3)cc2)CC1 (stereo unspecified) | u | -15% | u | 13% | -11
SMILES | TDP1 cell CPT | DT40 TDP1 no CPT | HT1080-NT tox | HT1080 IDH1KD tx | IL1B secr inh
Cc1ccc(C(=O)N(C)c2ccc(OCC(=O)N3c4ccc(C)cc4C4CN(C)CCC43)cc2)cc1 (stereo unspecified) | u | u | -3% | -13% | -60*
COCCn1c(=O)c(C)nc2cnc(N3CCOCC3)nc21 | 3% | 10% | x | x | x
O=C(COC(=O)c1ccccc1Br)NCCC1=CCCCC1 | 2% | -8% | -2% | -1% | -1
Cc1ccccc1NC(=O)Cn1nnc(S(=O)(=O)c2ccc(C(C)(C)C)cc2)c1N | u | u | -6% | -1% | 26
COc1ccc(C)cc1NC(=O)c1oc2ccc(S(=O)(=O)N(C)C3CCCCC3)cc2c1C | -3% | 0% | x | x | x
Cc1ccc2cc(CCNS(=O)(=O)c3ccc(F)cc3)c(=O)[nH]c2c1C | 21µM* | 18µM* | -5% | -2% | 29
COc1cc(/C=N/Nc2nc3ccccc3[nH]2)cc(Br)c1OCC(=O)N(C)C | u | 18µM* | -27% | -22% | u
CCCCCCCCN1C(=O)[C@H](CC(=O)NCCCC)C[C@@]2(C(=O)OC)CCCCC=C12 | 16µM* | 12µM* | u | u | x
N#C/C(=C\c1ccc(O)c(O)c1)C(=O)Nc1ccccc1 | 24µM* | 10µM* | -17% | u | 23
C#Cc1ccc(NC(=O)C2(C)CCN2C(=O)C/C=C/c2ccccc2)cc1 (stereo unspecified) | 16µM* | 9.2µM* | u | u | -10
CCNc1ncc2nc(-c3cccc(C#N)c3)c(=O)n(CCC#N)c2n1 | -1% | 0% | x | x | x
CCOn1c(-n2nc(C)cc2C)nc2ccccc2c1=O | 9% | -5% | 2% | -4% | 4
O=C(NCc1ccco1)C1CCN(c2nc3ccccc3n2Cc2ccc(F)cc2)CC1 | u | 16µM* | -12% | -13% | u
O=C(Cn1ncc2c3ccccc3n(Cc3ccccc3)c2c1=O)NCCCN1CCCCC1 | -17% | u | x | x | x
Cc1cc(C(=O)CSc2nnc(NCc3ccccc3)s2)c(C)n1C | 10µM* | 13µM* | 15µM* | u | 6
O=C(CN1CCc2ccccc2C1)Nc1cc(S(=O)(=O)N2CCOCC2)ccc1N1CCOCC1 | 9.2µM* | 23µM* | -1% | -4% | -6
Cc1cnc(SCc2ccccn2)nc1C1CCCN(Cc2ccsc2)C1 (stereo unspecified) | 15µM* | 15µM* | x | x | x
CCOC(=O)c1c(S(=O)(=O)Nc2ccc(F)cc2C)c(C)n(C)c1C | -6% | -1% | 5% | 1% | 3
CC1CCN(S(=O)(=O)c2ccc(C(=O)Nc3nc4ccc(F)cc4s3)cc2)CC1 | u | -30% | x | x | x
OC(CNc1nc(-c2cccnc2)nc2ccccc12)c1ccccc1 (stereo unspecified) | 15µM* | 23µM* | u | u | -66*
